Experimental data published in PubChem BioAssay AID1159580 (chemical genetic matrix, 2015).
In all, about 5,500 compounds went through this assay and about 2,000 (36%) were called active. Another 18% or so got no clear call; they are omitted. No stated cut-off is given here; in the data, active means normalized growth mostly below about 0.91 (no sharp cut-off); inconclusive means no clear call, values can overlap the other calls; inactive means mostly above about 0.92. This is one part of the list.

Assay: chemical genetic growth profiling, strain panel (AID 1159580);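 further: tested at 20 µM; growth read once vehicle control cultures reached saturation at 30 °C; 1 = growth at the plate median or of vehicle wells; lower values mean less growth of the strain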
Conditions: S. cerevisiae deletion strains, growth OD

Measured: normalized growth

COc1ccc(-c2cc(=O)c3c(O)cc(O)c(-c4cc(-c5cc(=O)c6c(O)cc(O)cc6o5)ccc4OC)c3o2)cc1
inactive: locus YAL021C, strain ccr4, active compounds read low 1 | locus YAL026C, strain drs2, active compounds read low 1.01 | locus YAL030W, strain snc1, active compounds read low 0.997 | locus YBL061C, strain skt5, active compounds read low 1.01 | locus YBR009C, strain hhf1, active compounds read low 1.01 | locus YBR021W, strain FUR4, active compounds read low 1.03 | locus YBR023C, strain chs3, active compounds read low 1 | locus YBR171W, strain sec66, active compounds read low 1.02 | locus YBR229C, strain ROT2, active compounds read low 0.998 | locus YBR231C, strain swc5, active compounds read low 1.01 | locus YBR279W, strain paf1, active compounds read low 1.01 | locus YCL011C, strain gbp2, active compounds read low 1 | locus YCL016C, strain dcc1, active compounds read low 1 | locus YCL029C, strain bik1, active compounds read low 1.01 | locus YCL061C, strain MRC1, active compounds read low 1.01 | locus YCL069W, strain vba3, active compounds read low 1.01 | locus YCR088W, strain abp1, active compounds read low 1.02 | locus YDL005C, strain med2, active compounds read low 1.01 | locus YDL035C, strain GPR1, active compounds read low 1.03 | locus YDL040C, strain nat1, active compounds read low 1.01 | locus YDL074C, strain BRE1, active compounds read low 1.05 | locus YDL101C, strain DUN1, active compounds read low 1.01 | locus YDL185W, strain tfp1, active compounds read low 0.997 | locus YDL192W, strain arf1, active compounds read low 1 | locus YDR001C, strain nth1, active compounds read low 1.02 | locus YDR069C, strain doa4, active compounds read low 0.95 | locus YDR101C, strain arx1, active compounds read low 1.02 | locus YDR137W, strain rgp1, active compounds read low 0.997 | locus YDR159W, strain sac3, active compounds read low 1.03 | locus YDR162C, strain NBP2, active compounds read low 0.993 | locus YDR195W, strain ref2 0.993 | locus YDR297W, strain sur2, active compounds read low 0.998 | locus YDR318W, strain mcm21, active compounds read low 1 | locus YDR334W, strain swr1, active compounds read low 0.992 | locus YDR335W, strain msn5, active compounds read low 1.01 | locus YDR388W, active compounds read low 1 | locus YDR392W, strain spt3, active compounds read low 0.998 | locus YDR502C, strain sam2, active compounds read low 1.02 | locus YEL003W, strain gim4, active compounds read low 1 | locus YEL037C, strain rad23, active compounds read low 1.02 | locus YEL061C, strain CIN8 (second series), active compounds read low 1.01 | locus YEL061C, strain CIN8, active compounds read low 1.01 | locus YER015W, strain faa2, active compounds read low 1.01 | locus YER016W, strain bim1, active compounds read low 1.01 | locus YER110C, active compounds read low 1.02 | locus YER111C, strain swi4, active compounds read low 1.03 | locus YER155C, strain BEM2 (second series), active compounds read low 0.995 | locus YER155C, strain BEM2, active compounds read low 1.01 | locus YER167W, strain BCK2, active compounds read low 1.02 | locus YFR010W, strain ubp6, active compounds read low 0.965 | locus YGL078C, strain dbp3, active compounds read low 1.01 | locus YGL167C, strain pmr1, active compounds read low 1.01 | locus YGL173C, strain kem1, active compounds read low 1 | locus YGL227W, strain vid30, active compounds read low 1.02 | locus YGL240W, strain doc1, active compounds read low 1.02 | locus YGL248W, strain PDE1, active compounds read low 0.986 | locus YGL253W, strain hxk2, active compounds read low 1.01 | locus YGR078C, strain PAC10, active compounds read low 1.03 | locus YGR135W, strain pre9, active compounds read low 0.997 | locus YGR252W, strain gcn5, active compounds read low 0.995 | locus YHR013C, strain ard1, active compounds read low 0.993 | locus YHR027C, strain rpn1, active compounds read low 1.01 | locus YHR030C, strain SLT2, active compounds read low 1.02 | locus YHR079C, strain IRE1 (second series), active compounds read low 1.01 | locus YHR094C, strain hxt1, active compounds read low 1.01 | locus YHR129C, strain ARP1, active compounds read low 1.01 | locus YHR142W, strain chs7, active compounds read low 0.998 | locus YHR200W, strain rpn10, active compounds read low 1.01 | locus YIL066C, strain RNR3, active compounds read low 0.993 | locus YIL073C, strain SPO22, active compounds read low 1.03 | locus YIL125W, strain kgd1, active compounds read low 1.01 | locus YIR030C, strain dcg1, active compounds read low 1.01 | locus YJL092W, strain hpr5, active compounds read low 1.02 | locus YJL095W, strain BCK1 (second series), active compounds read low 1.01 | locus YJL095W, strain BCK1, active compounds read low 1.08 | locus YJL115W, strain asf1, active compounds read low 1.01 | locus YJL129C, strain trk1, active compounds read low 1.04 | locus YJL134W, strain LCB3, active compounds read low 1.02 | locus YJL154C, strain vps35, active compounds read low 1.01 | locus YJL164C, strain tpk1, active compounds read low 0.987 | locus YJL166W, strain qcr8, active compounds read low 0.997 | locus YJL168C, strain set2, active compounds read low 1.01 | locus YJL187C, strain SWE1 (second series), active compounds read low 0.993 | locus YJL187C, strain SWE1, active compounds read low 0.99 | locus YJR043C, strain POL32, active compounds read low 1.01 | locus YJR075W, strain HOC1, active compounds read low 1.04 | locus YKL009W, strain mrt4, active compounds read low 1.03 | locus YKL068W, active compounds read low 1.01 | locus YKL085W, strain MDH1 (second series), active compounds read low 1.06 | locus YKL085W, strain MDH1, active compounds read low 1.06 | locus YKL160W, strain elf1, active compounds read low 0.998 | locus YKR001C, strain vps1, active compounds read low 1.01 | locus YKR026C, strain gcn3, active compounds read low 0.998 | locus YKR091W, strain srl3, active compounds read low 1.01 | locus YLL001W, strain dnm1, active compounds read low 1.02 | locus YLL026W, active compounds read low 1.02 | locus YLL041C, strain sdh2, active compounds read low 0.995 | locus YLR027C, strain aat2, active compounds read low 1 | locus YLR039C, strain RIC1, active compounds read low 1.16 | locus YLR058C, strain SHM2, active compounds read low 1 | locus YLR102C, strain apc9, active compounds read low 1.01 | locus YLR221C, strain rsa3, active compounds read low 0.999 | locus YLR258W, strain gsy2, active compounds read low 1.01 | locus YLR262C, strain YPT6 (second series), active compounds read low 1.02 | locus YLR262C, strain YPT6, active compounds read low 1.24 | locus YLR268W, strain sec22, active compounds read low 0.985 | locus YLR320W, strain mms22, active compounds read low 1.01 | locus YLR330W, strain CHS5, active compounds read low 1.03 | locus YLR342W, strain FKS1 (second series), active compounds read low 1.02 | locus YLR342W, strain FKS1, active compounds read low 0.978 | locus YLR357W, strain rsc2, active compounds read low 0.973 | locus YLR370C, strain arc18, active compounds read low 0.997 | locus YLR371W, strain rom2, active compounds read low 1 | locus YLR384C, strain iki3, active compounds read low 1.02 | locus YLR418C, strain cdc73, active compounds read low 1.04 | locus YML016C, strain PPZ1, active compounds read low 0.999 | locus YML032C, strain rad52, active compounds read low 1.01 | locus YML120C, strain ndi1, active compounds read low 1.03 | locus YML124C, strain tub3, active compounds read low 1.01 | locus YMR058W, strain fet3, active compounds read low 0.99 | locus YMR078C, strain ctf18, active compounds read low 1.02 | locus YMR125W, strain sto1, active compounds read low 1.02 | locus YMR129W, active compounds read low 1.01 | locus YMR205C, strain PFK2, active compounds read low 1.02 | locus YMR223W, strain ubp8, active compounds read low 1.01 | locus YMR231W, strain pep5, active compounds read low 1 | locus YMR263W, strain SAP30, active compounds read low 1.03 | locus YMR307W, strain GAS1, active compounds read low 1.13 | locus YNL067W, strain RPL9B, active compounds read low 1.02 | locus YNL071W, strain lat1, active compounds read low 1.01 | locus YNL128W, strain TEP1, active compounds read low 1.03 | locus YNL153C, strain GIM3, active compounds read low 0.98 | locus YNL209W, strain ssb2, active compounds read low 1.01 | locus YNL233W, strain BNI4, active compounds read low 1.04 | locus YNL248C, strain rpa49, active compounds read low 1 | locus YNL250W, strain rad50, active compounds read low 1.01 | locus YNL271C, strain bni1, active compounds read low 1.01 | locus YNL298W, strain CLA4, active compounds read low 1.01 | locus YNL307C, strain MCK1, active compounds read low 1.02 | locus YNL322C, strain KRE1 (second series), active compounds read low 1.02 | locus YNL322C, strain KRE1, active compounds read low 1.01 | locus YNR049C, strain mso1, active compounds read low 1.01 | locus YNR052C, strain pop2, active compounds read low 1.01 | locus YOL006C, strain TOP1, active compounds read low 1.16 | locus YOL012C, strain htz1 0.762 | locus YOL147C, strain pex11, active compounds read low 1.02 | locus YOR001W, strain rrp6, active compounds read low 0.993 | locus YOR061W, strain CKA2, active compounds read low 1 | locus YOR069W, strain VPS5, active compounds read low 1.01 | locus YOR070C, strain gyp1, active compounds read low 1 | locus YOR080W, strain dia2, active compounds read low 1.02 | locus YOR083W, strain WHI5, active compounds read low 1 | locus YOR106W, strain vam3, active compounds read low 0.973 | locus YOR136W, strain idh2, active compounds read low 1.02 | locus YOR144C, strain elg1, active compounds read low 1.01 | locus YOR184W, strain ser1, active compounds read low 1.02 | locus YOR265W, strain rbl2, active compounds read low 1 | locus YOR270C, strain vph1, active compounds read low 0.998 | locus YOR290C, strain snf2, active compounds read low 0.981 | locus YOR316C, strain cot1, active compounds read low 1.01 | locus YPL051W, strain arl3, active compounds read low 0.968 | locus YPL078C, strain atp4, active compounds read low 1.01 | locus YPL106C, strain sse1, active compounds read low 0.983 | locus YPL240C, strain hsp82, active compounds read low 1 | locus YPR119W, strain clb2, active compounds read low 1.01 | locus YPR141C, strain kar3, active compounds read low 1.01 | locus YPR163C, strain tif3, active compounds read low 1.02 | locus YPR167C, strain met16, active compounds read low 1.01 | strain wtn01, active compounds read low 0.998
